Hits are enriched below; roughly 1.3% of the tested compounds scored in any of these assays.
PrPC surface inh: cell surface PrPC inhibition, primary TR-FRET screen. TR-FRET read-out. inhibition, % at 13.8 µM. 370,000 tested, 0.43% active. AID 720596; in the data active = inhibition above about 24%; note: 0% = median of the test wells and 100% = reference compound wells
CCHFV vOTU inh: CCHFV vOTU protease inhibition; Pep-AMC fluorescence; inhibition, % at 11.5 µM; 370,000 tested, 0.55% active; AID 651958; in the data active = inhibition above about 30%; note: 0% = vehicle wells with enzyme and 100% = no enzyme wells
PrP UTR inh: suppresses PrP 5' UTR mRNA reporter expression | 340,000 tested, 0.35% active | inhibition, % (no concentration beside the values) | cell-based PrP 5' UTR mRNA reporter, plate reader; in the data active = inhibition above about 52%; note: 0 = median of the neutral control wells
3CLpro inhibitor: SARS-CoV 3CLpro protease inhibition | P0C6X7 | recombinant SARS-CoV 3CLpro, quenched FRET peptide cleavage | inhibition, % at 6 µM | 290,000 tested, 0.14% active | AID 1706; in the data active = inhibition above about 12%
PrPC confirm: confirmation of inhibitors of cell surface human prion protein. shares compounds with PrPC surface inh. cell surface PrPC level, TR-FRET. inhibition, % at 13.8 µM. 1,500 tested, 65% active. AID 743200; in the data active = inhibition above about 25%
LD9 cytotox: counter-screen for PrPc inhibitors: cytotoxicity in LD9 cells | shares compounds with PrPC surface inh | luminescence viability | inhibition, % at 13.8 µM | 1,500 tested, 29% active; in the data active = inhibition above about 9.5%
An asterisk follows results filed as active; x = not tested or not shown.

SMILES	PrPC surface inh	CCHFV vOTU inh	PrP UTR inh	3CLpro inhibitor	PrPC confirm	LD9 cytotox
Cn1c(=O)cc(OCCCC(=O)NCc2ccccn2)c2ccccc21	6	-1	-19	0	x	x
Cc1ccccc1C(=O)N1CCN(c2ccc(NC(=O)c3ccc([N+](=O)[O-])o3)cc2)CC1	4	0	-14	-1	x	x
C[C@@H]1C[C@@H]([C@H](O)CC2CC(=O)NC(=O)C2)C(=O)[C@@H](C)C1	82*	0	45	x	86*	33*
Cn1c(=O)cc(OCCCC(=O)Nc2cc(-c3ccncc3)ccn2)c2ccccc21	27*	x	x	x	35*	13*
Cn1nnnc1Sc1ncnc2scc(-c3ccc(Br)cc3)c12	25*	4	-2	x	27*	22*
Cc1ccc(OCC(=O)N/N=C\c2ccc(O)cc2)c([N+](=O)[O-])c1	2	2	-13	4	x	x
Cc1cc(C)n(-c2ccc(NN=C(C#N)C#N)cc2)n1	-9	-6	-19	8	x	x
CCCN(CCC)CCCNC(=O)Cn1cnc2sc(C)c(S(=O)(=O)N3CCCCC3)c2c1=O	-9	22	-1	2	x	x
COc1cc2oc3cc(C#Cc4ccc(N)cc4)ccc3c(=O)c2cc1OC	5	11	-4	x	x	x
Clc1cccc(Cl)c1CN1CCN(c2ncccn2)CC1	3	-6	5	6	x	x
COc1cc(S(=O)(=O)N(Cc2ccccn2)Cc2ccccc2Cl)ccc1-n1cnnn1	-3	-15	-7	0	x	x
Cn1c(=O)cc(OCCCC(=O)Nc2cc(C(F)(F)F)ccn2)c2ccccc21	29*	x	x	x	42*	11*
CSc1nc(N)nc(-c2cccs2)c1C#N	19	13	17	8	x	x
COc1cc2oc3ccc(C#Cc4ccc(N)cc4)cc3c(=O)c2cc1OC	26*	-1	-19	x	33*	10.0*
O=C(c1ccccc1Cc1ccccc1)N1CCN(S(=O)(=O)c2ccccc2)CC1	3	12	-6	-2	x	x
Cn1c(=O)c2c(nc(CN3CCc4ccccc4C3)n2CCc2ccccc2)n(C)c1=O	x	x	x	12	x	x
CN1CCN(c2ccc(NC(=O)c3ccc([N+](=O)[O-])o3)cc2Cl)CC1	12	11	4	3	x	x
COc1ccc(C(CNC(=O)COc2cc(C)ccc2Cl)N2CCCCC2)cc1 (stereo unspecified)	0	-12	-16	x	x	x
O=C(Nc1ccccc1)Nc1ccc(-n2ccc(C(F)(F)F)n2)cc1	26*	-4	-70	1	22	9.9*
Cc1ccc(SCC(=O)OCC(=O)NCCNC(=O)COC(=O)CSc2ccc(C)c(C)c2)cc1C	-4	11	0	x	x	x
COc1ccc(N/N=C(\C#N)C(N)=O)cc1	-9	1	-21	0	x	x
O=C(Cn1cnc2c(OCc3ccccc3)ncnc21)NCc1ccc2[nH]ccc2c1	3	4	-21	x	x	x
Cn1c(=O)c2c(nc(CN3CCc4ccccc4C3)n2Cc2ccccc2F)n(C)c1=O	27*	8	-5	-7	-2	-3
Cn1c(=O)cc(OCCCC(=O)Nc2cc(Br)ccn2)c2ccccc21	31*	x	x	x	47*	15*
O=C(Nc1ccc(N2CCN(C(=O)c3ccccc3)CC2)cc1)c1ccc([N+](=O)[O-])o1	26*	4	17	5	22	93*
SMILES	PrPC surface inh	CCHFV vOTU inh	PrP UTR inh	3CLpro inhibitor	PrPC confirm	LD9 cytotox
CC(C)C(=O)N1CCN(c2ccc(NC(=O)c3ccc([N+](=O)[O-])o3)cc2Cl)CC1	36*	-2	-74	0	11	98*
CC(=O)c1sc(C(C)(C)C)cc1NC(=O)c1ccccc1C(=O)O	36*	-5	3	9	81*	-1
COc1ccc(Cc2noc(CN(C)Cc3ccc(-n4cccn4)cc3)n2)cc1OC	3	-63	-16	5	x	x
N#C/C(=N/Nc1ccc(OC(F)(F)F)cc1)C(N)=S	26*	14	-60	4	38*	28*
CCCC(=O)n1nc(-c2cccnc2)nc1NCc1ccc(OC)cc1	0	5	-31	5	x	x
O=C(O)CC(CC(=O)Nc1ccc(-n2ccc(C(F)(F)F)n2)cc1)c1ccccc1 (stereo unspecified)	6	1	-2	-2	x	x
Cc1ccc(C)c(S(=O)(=O)N2CCN(C(=O)c3ccccc3Cc3ccccc3)CC2)c1	55*	-2	-17	x	0	-3
N#CC(C#N)=NNc1ccc(-n2ccc(C(F)(F)F)n2)cc1	32*	9	-9	6	43*	39*
Cc1ccccc1CNC(=O)c1csc([C@@H]2C[C@H](O)[C@@H](CO)O2)n1	4	-3	x	x	x	x
